Test results: PubChem BioAssay AID602400 (Sanford-Burnham Center for Chemical Genomics, 2012)
Unmarked numbers belong to inactive results. The source made the active and inactive calls. No rule for the calls is given here.

assay: off-target activity on Bfl-1 – biochemical, set 4, counter-screen for UBC13 polyubiquitination inhibitor project, SAR follow-up (AID 602400); details: Bfl-1 counterscreen for UBC13 inhibitors

| Structure (SMILES) | IC50 |
| --- | --- |
| CC1CCCC(C)N1CCCNC(=O)C1CCCN(c2ncnc3c2nc2n3CCCCC2)C1 (stereo not given) | > 100 µM |
| O=C(NCc1cccc(Cl)c1)C1CCCN(c2ncnc3c2nc2n3CCCC2)C1 (stereo not given) | > 100 µM |
| O=C(NCC1CCN(Cc2ccc(Cl)c(Cl)c2)CC1)C1CCCN(c2ncnc3c2nc2n3CCCC2)C1 (stereo not given) | > 100 µM |
| O=C(C1CCN(c2ncnc3c2nc2n3CCCCC2)CC1)N1CCN(c2ccc(F)cc2)CC1 | > 100 µM |
| Cc1cccc(N2CCN(CCCNC(=O)C3CCCN(c4ncnc5c4nc4n5CCCCC4)C3)CC2C)c1 (stereo not given) | > 100 µM |
| Cc1ccc(NC(=O)C2CCCN(c3ncnc4c3nc3n4CCCCC3)C2)cc1Br (stereo not given) | > 100 µM |
| Cc1ccc(NC(=O)C2CCN(c3ncnc4c3nc3n4CCCCC3)CC2)cc1Br | > 100 µM |
| Cc1cccc(NC(=O)C2CCN(c3ncnc4c3nc3n4CCCCC3)CC2)c1C | > 100 µM |
| O=C(NCCCN1CCCCC1)C1CCN(c2ncnc3c2nc2n3CCCCC2)CC1 | > 100 µM |
| O=C(NCC1CCN(Cc2cccc(Cl)c2)CC1)[C@@H]1CCCN(c2ncnc3c2nc2n3CCCC2)C1 | > 100 µM |
| O=C(NCC1CCN(Cc2cccc(Cl)c2)CC1)C1CCCN(c2ncnc3c2nc2n3CCCCC2)C1 (stereo not given) | > 100 µM |
| Cc1cccc(NC(=O)C2CCCN(c3ncnc4c3nc3n4CCCC3)C2)c1 (stereo not given) | > 100 µM |
| COc1ccc(NC(=O)C2CCN(c3ncnc4c3nc3n4CCCCC3)CC2)cc1Cl | > 100 µM |
| O=C(NCC1CCN(Cc2ccc(Cl)cc2)CC1)C1CCCN(c2ncnc3c2nc2n3CCCCC2)C1 (stereo not given) | > 100 µM |
| Cc1ccc(NC(=O)C2CCN(c3ncnc4c3nc3n4CCCC3)CC2)cc1F | > 100 µM |
| O=C(c1ccco1)N1CCN(C(=O)C2CCN(c3ncnc4c3nc3n4CCCCC3)CC2)CC1 | > 100 µM |
| O=C(C1CCN(c2ncnc3c2nc2n3CCCCC2)CC1)N1CCN(c2ccccn2)CC1 | > 100 µM |
| O=C(NCC1CCN(Cc2ccc(F)cc2)CC1)C1CCCN(c2ncnc3c2nc2n3CCCCC2)C1 (stereo not given) | > 100 µM |

| Structure (SMILES) | IC50 |
| --- | --- |
| COc1ccccc1N1CCN(CCCNC(=O)C2CCCN(c3ncnc4c3nc3n4CCCCC3)C2)CC1 (stereo not given) | > 100 µM |
| O=C(NCc1ccc(Cl)c(Cl)c1)C1CCCN(c2ncnc3c2nc2n3CCCC2)C1 (stereo not given) | > 100 µM |
| Cc1cc(C)cc(NC(=O)C2CCN(c3ncnc4c3nc3n4CCCC3)CC2)c1 | 23.9 µM (active) |
| Cc1ccc(NC(=O)C2CCCN(c3ncnc4c3nc3n4CCCC3)C2)cc1Br (stereo not given) | > 100 µM |
| O=C(C1CCN(c2ncnc3c2nc2n3CCCCC2)CC1)N1CCN(Cc2ccccc2)CC1 | > 100 µM |
| O=C(NCC1CCN(Cc2ccc(Cl)c(Cl)c2)CC1)C1CCCN(c2ncnc3c2nc2n3CCCCC2)C1 (stereo not given) | > 100 µM |
| COc1ccc(Cl)cc1NC(=O)C1CCN(c2ncnc3c2nc2n3CCCCC2)CC1 | > 100 µM |
| O=C(NCC1CCN(Cc2cccc(Cl)c2)CC1)[C@@H]1CCCN(c2ncnc3c2nc2n3CCCCC2)C1 | > 100 µM |
| O=C(NCC1CCN(Cc2cccc(Cl)c2)CC1)C1CCCN(c2ncnc3c2nc2n3CCCC2)C1 (stereo not given) | > 100 µM |
| Cc1cc(C)cc(NC(=O)C2CCCN(c3ncnc4c3nc3n4CCCC3)C2)c1 (stereo not given) | > 100 µM |
| O=C(NCCCN1CCN(c2ccccc2)CC1)C1CCCN(c2ncnc3c2nc2n3CCCCC2)C1 (stereo not given) | > 100 µM |
| O=C(NCc1cccc(Cl)c1)C1CCCN(c2ncnc3c2nc2n3CCCCC2)C1 (stereo not given) | > 100 µM |
| Cc1ccc(NC(=O)C2CCN(c3ncnc4c3nc3n4CCCC3)CC2)cc1C | 20.8 µM (active) |
| O=C(NCc1ccc(Cl)c(Cl)c1)C1CCN(c2ncnc3c2nc2n3CCCC2)CC1 | > 100 µM |
| O=C(Nc1ccc(F)c(Cl)c1)C1CCN(c2ncnc3c2nc2n3CCCCC2)CC1 | > 100 µM |
| Cc1ccc(NC(=O)C2CCN(c3ncnc4c3nc3n4CCCCC3)CC2)cc1C | > 100 µM |
| COc1cc(OC)c(NC(=O)C2CCN(c3ncnc4c3nc3n4CCCCC3)CC2)cc1Cl | > 100 µM |
